# Reference: PubChem BioAssay AID1486 (The Scripps Research Institute Molecular Screening Center, 2009)
# Among all 220,000 compounds or so, about 2,400 (1.1%) were called active. Shown is part of a subset that was picked to be rich in actives. Unmarked numbers belong to inactive results.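 How the source made its calls: active means inhibition above a per-campaign cutoff, the mean inhibition of all tested compounds plus 3 SD (cut at about 27% in these data); inactive means the rest.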
# Test: parental Ba/F3 cell viability inhibition, counter-screen for JAK2V617F inhibitor project, murine pro-B, CellTiter-Glo luminescence (AID 1486);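 further: 0% = DMSO wells and 100% = JAK Inhibitor I control wells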
# Conditions: CellTiter-Glo ATP luminescence, at 5.6 µM, hits give high values
row,Structure (SMILES),inhibition
1,CC1(C)Cc2c(C#N)c(N3CCNCC3)nc(-c3ccco3)c2CS1,1.77%
2,COc1ccc(-n2c(-c3ccccc3)nc3ccccc3c2=O)cc1,1.83%
3,CC1=CC(=Cc2sc3ccccc3[n+]2C)C=C(C)O1,106% (active)
4,CCOc1cccc(=NC2CCCCC2)c2c(C)[nH]c(C)c12,50.8% (active)
5,CCOP(=O)(OCC)C(NC(=O)NC)C(N)=O (stereo not given),4.51%
6,CCCCCCCCCCCCn1ccc(=N)cc1,102% (active)
7,COc1ccc(-n2c(O)c(C(C)=Nc3ccc4c(c3)CCC4)c(=O)[nH]c2=O)cc1,2.36%
8,CC/C(=N\NC(=O)c1ccccc1O)c1c(O)n(Cc2ccccc2)c(=O)[nH]c1=O,-2.72%
9,COc1cc(OC)cc(C2(C#N)CCN(C)CC2)c1,-2.96%
10,CNC(=O)O/N=C(\N)Cc1csc2ccc(Cl)cc12,3.22%
11,CCC(C)n1c(O)c(/C=N/Nc2nc3c(c(=O)n(C)c(=O)n3C)n2C)c(=O)[nH]c1=S (stereo not given),-0.78%
12,CN(C)CC1Oc2ccccc2OC1(O)c1ccccc1 (stereo not given),8.72%
13,Cc1ccc(CN2CCCC(C(=O)c3ccc4c(c3)OCO4)C2)cc1C (stereo not given),2.33%
14,CC1=C(C(=O)Nc2ccccc2)S(=O)(=O)CCO1,0.55%
15,O=c1c2ccccc2nc(/C=C/c2ccco2)n1-c1ccccc1O,-6.32%
16,CCOc1ccc(-c2cc(C)[n+](CCN(CC)CC)c(-c3ccc(OCC)cc3)c2)cc1,81.7% (active)
17,O=C1CC(=O)N(Cc2ccccc2)C(=O)N1CCCCCCN1C(=O)CC(=O)N(Cc2ccccc2)C1=O,-0.44%
18,COCc1cc(OC(=O)N(C)C)nc(-c2ccc(C)c(Cl)c2)n1,3.28%
19,CC(C)c1ccc(-n2c(O)c(/C=N/N3CCOCC3)c(=O)[nH]c2=S)cc1,2.53%
20,O=c1[nH]c(=O)n(CCc2ccc(F)cc2)c(O)c1/C=N/N1CCCCC1,-4.39%
